According to PubChem BioAssay:
Calls of active or inactive are those of the source. Unless noted, the rule behind the calls is not given here.

Experiments:
[1] = A549 cell viability effects, profiling panel, calcein-AM fluorescence, 48 h, basal (AID 1162); conditions: higher = more signal; note: test concentration not given here
[2] = adipocyte viability effects, profiling panel, cell-based, 3T3-L1 adipocytes, calcein-AM fluorescence, 48 h, basal (AID 1163); conditions: 3T3-L1 adipocytes viability, higher = more signal; note: test concentration not given here
[3] = HepG2 cell viability effects, profiling panel, calcein-AM fluorescence, 48 h, basal (AID 1164); conditions: higher = more signal; note: test concentration not given here
[4] = MM1S cell viability effects, profiling panel, calcein-AM fluorescence, 48 h, basal (AID 1165); conditions: higher = more signal;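 note: viability of MM1S multiple myeloma cells under basal unstimulated conditions; test concentration not given here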
[5] = basal RPMI8226 viability, no added stimulus, profiling panel, cell-based, calcein-AM fluorescence, 48 h, PK04 Diversity Set (AID 1166); conditions: RPMI8226 myeloma viability, higher = more signal;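 note: cells grown under basal conditions without added stimulus; test concentration not given here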
[6] = basal HepG2 mitochondrial membrane potential changes, profiling panel, cell-based, JC-1 fluorescence, 24 h, 100 nL compound (AID 1167); conditions: higher = more signal; note: test concentration not given here
[7] = basal 3T3-L1 adipocyte mitochondrial potential changes, profiling panel, cell-based, JC-1 fluorescence, 3T3-L1 adipocytes, 24 h, 100 nL compound (AID 1168); conditions: JC-1 mitochondrial fluorescence, higher = more signal, called active from +8 up or from −8 down; note: test concentration not given here
[8] = basal RPMI8226 mitochondrial membrane potential changes, profiling panel, cell-based, JC-1 fluorescence, 24 h, 100 nL compound (AID 1169); conditions: RPMI8226 myeloma, JC-1 mitochondrial potential fluorescence, higher = more signal; note: test concentration not given here
[9] = basal MM1S mitochondrial membrane potential changes, profiling panel, cell-based, JC-1 fluorescence, 24 h, 100 nL compound (AID 1170); conditions: higher = more signal; note: test concentration not given here
[10] = A549 lung cancer cell viability effects, profiling panel, resazurin fluorescence, 24 h, PK04 Diversity Set (AID 1171); conditions: higher = more signal, called active from +8 up or from −8 down; note: test concentration not given here
[11] = HepG2 liver cancer cell viability effects, profiling panel, resazurin fluorescence, 24 h, PK04 Diversity Set (AID 1172); conditions: higher = more signal; note: test concentration not given here
[12] = basal S. cerevisiae growth modulation, no modifier, primary screen, OD600, strain BY4716, 24 h, basal condition (AID 1173); conditions: OD600, 24 h, higher = more signal, called active from +8 up or from −8 down
[13] = MM1S myeloma cell viability, profiling panel, resazurin fluorescence, basal, 24 h, PK04 Diversity Set (AID 1174); conditions: higher = more signal, called active from +8 up or from −8 down;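 note: MM1S multiple myeloma cell line; test concentration not given here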
[14] = biological target: Dihydroorotate dehydrogenase (quinone), mitochondrial (Plasmodium falciparum (isolate 3D7)) (UniProt Q08210); assay: PfDHODH enzyme inhibitors, primary screen, biochemical, C-terminal His tag, absorbance 600 nm (AID 1175); conditions: DCIP absorbance 600 nm, higher = more signal, called active from +8 up or from −8 down;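 note: recombinant parasite enzyme with a five histidine tag at its C terminus; test concentration not given here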
Chain of Dihydroorotate dehydrogenase (quinone), mitochondrial (Plasmodium falciparum (isolate 3D7)) (Q08210 whole entry, looked up): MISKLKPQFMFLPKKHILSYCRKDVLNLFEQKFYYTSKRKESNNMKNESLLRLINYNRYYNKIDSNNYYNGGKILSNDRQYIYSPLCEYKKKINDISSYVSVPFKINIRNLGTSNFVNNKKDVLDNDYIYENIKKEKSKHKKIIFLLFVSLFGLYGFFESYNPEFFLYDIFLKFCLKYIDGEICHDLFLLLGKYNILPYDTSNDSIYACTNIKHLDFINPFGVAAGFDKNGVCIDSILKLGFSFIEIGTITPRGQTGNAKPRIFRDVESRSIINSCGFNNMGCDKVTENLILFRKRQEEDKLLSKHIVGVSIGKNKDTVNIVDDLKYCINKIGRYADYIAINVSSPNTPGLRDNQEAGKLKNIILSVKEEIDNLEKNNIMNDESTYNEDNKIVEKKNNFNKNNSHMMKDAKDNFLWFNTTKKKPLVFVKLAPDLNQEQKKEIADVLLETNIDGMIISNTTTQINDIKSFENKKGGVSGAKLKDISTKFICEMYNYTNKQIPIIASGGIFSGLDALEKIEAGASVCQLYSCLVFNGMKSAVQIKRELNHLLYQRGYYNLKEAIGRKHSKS

[15] = P. aeruginosa biofilm formation inhibitors, primary screen, strain PAO1, LB-PBS medium, absorbance 600 nm (AID 1176); note: test concentration not given here; conditions: P. aeruginosa PAO1 growth/biofilm, A600, 12 h; higher = more signal
[16] = S. cerevisiae RM11-1a growth modifiers, primary screen, strain RM11-1a, OD600, basal, 24 h (AID 1177); conditions: OD600, 24 h, higher = more signal, called active from +8 up or from −8 down;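 note: cultures grown under basal conditions with no added stressor; test concentration not given here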
[17] = E. coli acrAB mutant growth effects, primary screen, E. coli filamentation inducers, strain DRC39, OD650, 24 h (AID 1178); conditions: higher = more signal, called active from +8 up or from −8 down;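 note: growth measured as culture turbidity by optical density at 650 nm; test concentration not given here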
[18] = E. coli acrAB mutant growth effects, primary screen, E. coli filamentation inducers, strain DRC39, OD650, 48 h (AID 1179);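 note: screen aims at cell division blockers that make cells filament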; conditions: E. coli DRC39 delta-acrAB growth, higher = more signal, called active from +8 up or from −8 down
[19] = RPMI8226 myeloma cell viability, profiling panel, resazurin fluorescence, basal, 24 h, PK04 Diversity Set (AID 1180); conditions: higher = more signal;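 note: RPMI8826 multiple myeloma cell line at 5000 cells per well; test concentration not given here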
[20] = biological target: E3 ubiquitin-protein ligase XIAP (Homo sapiens) (UniProt P98170); assay: XIAP binders, primary screen, biophysical, small-molecule microarray, fluorescence 635 nm (AID 1181); conditions: small-molecule microarray binding, higher = more signal;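 note: score merges 667 nm emission and signal to noise over triplicate slides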
Chain of E3 ubiquitin-protein ligase XIAP (Homo sapiens) (P98170 whole entry, looked up): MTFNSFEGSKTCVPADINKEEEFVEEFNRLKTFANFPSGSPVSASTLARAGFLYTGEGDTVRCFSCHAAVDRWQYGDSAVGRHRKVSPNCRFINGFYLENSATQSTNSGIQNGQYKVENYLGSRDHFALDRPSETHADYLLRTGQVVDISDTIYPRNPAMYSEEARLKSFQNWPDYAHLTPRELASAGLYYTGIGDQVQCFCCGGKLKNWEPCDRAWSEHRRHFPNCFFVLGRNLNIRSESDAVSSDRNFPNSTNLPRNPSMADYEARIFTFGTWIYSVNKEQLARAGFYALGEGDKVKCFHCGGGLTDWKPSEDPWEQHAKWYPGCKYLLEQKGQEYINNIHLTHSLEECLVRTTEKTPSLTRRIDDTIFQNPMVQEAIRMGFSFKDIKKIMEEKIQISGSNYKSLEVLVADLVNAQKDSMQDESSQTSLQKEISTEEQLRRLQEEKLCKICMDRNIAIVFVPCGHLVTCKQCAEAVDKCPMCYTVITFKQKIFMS

Row | SMILES | z-score [1] | z-score [2] | z-score [3] | z-score [4] | z-score [5] | z-score [6] | z-score [7] | z-score [8] | z-score [9] | z-score [10] | z-score [11] | z-score [12] | z-score [13] | composite z-score [14] | z-score [15] | z-score [16] | z-score [17] | z-score [18] | z-score [19] | composite z-score [20]
1 | CCOC(=O)C1=CCC(C(C)(C)C)N(S(=O)(=O)c2ccc(C)cc2)C1 (stereo not given) | -0.723 | -0.194 | -0.157 | -2.31 | -1.28 | -1 | 0.161 (inactive) | -0.1 | -0.562 | 0.613 (inactive) | -0.462 | 0.586 (inactive) | -0.0359 (inactive) | 0.406 (inactive) | -0.321 (inactive) | 1.29 (inactive) | -0.021 (inactive) | -0.52 (inactive) | -0.719 | -0.0476
2 | CC(=O)C1=CCC(c2ccccc2)N(S(=O)(=O)c2ccc(C)cc2)C1 (stereo not given) | -0.346 | 0.0159 | -0.727 | -0.0171 | -1.08 | -0.602 | -1.35 (inactive) | 0.697 | 0.329 | 0.183 (inactive) | -0.0399 | 0.832 (inactive) | -0.551 (inactive) | 0.746 (inactive) | 0.533 (inactive) | 0.227 (inactive) | 0.422 (inactive) | 0.0116 (inactive) | -0.809 | -0.0773
3 | O=C1C[C@@](C(=O)NC2CC2)(c2ccc([N+](=O)[O-])cc2)[C@@H](c2ccc(CO)cc2)N1CC12CC3CC(CC(C3)C1)C2 | -1.14 | 0.781 | -1.94 | -2.07 | -3.09 | -0.881 | -0.199 (inactive) | -0.507 | -0.214 | -1.45 (inactive) | -0.494 | -0.369 (inactive) | -2.23 (inactive) | 0.117 (inactive) | -0.273 (inactive) | 0.0982 (inactive) | -0.284 (inactive) | 0.466 (inactive) | -3.25 | 0.0975
4 | COCCOC(=O)N1C(=O)[C@@]2(c3cc(C#CCC(C(=O)OC)C(=O)OC)ccc31)[C@H](c1ccccc1OCCO)N1[C@H](c3ccccc3)[C@H](c3ccccc3)OC(=O)[C@H]1[C@@H]2C(=O)N1CCc2cc(OC)c(OC)cc2C1 | 0.178 | 1.76 | -0.821 | -0.906 | -0.756 | -0.0323 | 2.21 (inactive) | -0.833 | -0.702 | 1.34 (inactive) | 1.68 | 0.983 (inactive) | 1.58 (inactive) | -0.857 (inactive) | 1.45 (inactive) | 1.16 (inactive) | 0.252 (inactive) | -0.441 (inactive) | 1.78 | 0.314
5 | C=C[C@H](C)[C@@H](O)c1ccc(O)c2ccccc12 | -0.573 | -0.69 | -0.218 | -2.57 | -1.55 | -1.98 | -0.641 (inactive) | -0.94 | -1.29 | -0.292 (inactive) | 0.146 | -12.2 (active) | -1 (inactive) | -0.177 (inactive) | 1.03 (inactive) | 0.248 (inactive) | 0.537 (inactive) | 0.445 (inactive) | -0.791 | -0.0622
6 | Cc1ccc(S[C@]2(C(=O)NC3CC3)CC(=O)N(C3CCCCC3)[C@@H]2c2ccc(CO)cc2I)cc1 | 1.07 | -0.07 | 1.12 | -2.5 | -1.7 | 1.62 | 0.124 (inactive) | -0.558 | -1.2 | -0.0731 (inactive) | 0.57 | -0.134 (inactive) | -0.232 (inactive) | 1.44 (inactive) | 0.475 (inactive) | 0.537 (inactive) | 0.738 (inactive) | 0.377 (inactive) | -1.54 | -0.13
7 | O=C1[C@]2(CO)C=C(Br)[C@@H](C[C@@H]2c2ccccc2)[C@@]12CO2 | -0.425 | 0.364 | -0.421 | -2.22 | -2.68 | -1.66 | -0.435 (inactive) | 0.278 | -1.14 | 0.359 (inactive) | 1.09 | -4.57 (inactive) | -0.0768 (inactive) | -0.172 (inactive) | -0.884 (inactive) | 0.184 (inactive) | 0.613 (inactive) | 0.585 (inactive) | -0.333 | -0.102
8 | [N-]=[N+]=Nc1ccccc1[C@@H]1OC(c2ccc(OCCCO)cc2)=N[C@]1(CCS(=O)(=O)c1ccccc1)C(=O)N1CCOCC1 | 1.53 | 0.293 | 1.33 | 0.0503 | -0.908 | 0.431 | 0.406 (inactive) | -0.746 | -0.799 | -0.549 (inactive) | -0.167 | 0.907 (inactive) | -0.638 (inactive) | 1.56 (inactive) | 0.507 (inactive) | 1.9 (inactive) | -0.311 (inactive) | 0.0945 (inactive) | -1.19 | 0.182
